Bioassay records as filed in PubChem BioAssay.
Hits are enriched below; roughly 3.2% of the tested compounds scored in any of these assays.
esBAF inh = Bmi1 luciferase reporter increase in mESCs, primary screen, esBAF inhibitor project, mouse ES cells, Bmi1 luciferase knock-in, single point; hit rate 2% among 350,000; reporter increase, % at 12.5 µM; 24 h; 100% = twice the neutral-well signal; in the data active = activation above about 40%;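 also: a rise in the Bmi1 reporter signal indicates esBAF inhibition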
CDK5 p35 inh = inhibitors of human CDK5/p35 kinase, primary screen, biochemical, single concentration. Cyclin-dependent kinase 5 (Homo sapiens) + Cyclin-dependent kinase 5 activator 1 (Homo …. Recombinant CDK5/p35, ADP-Glo luminescence, 60 min. inhibition, % at 10 µM. hit rate 0.01% among 330,000. AID 488839, 2010;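 active = highest replicate inhibition of at least 50% and at least 75% of replicates reaching 50%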
SMARCA2 act = SMARCA2 (BRM) function activators, primary screen, cell-based, luminescence, high throughput; activation, % at 9.1 µM; AID 652017, 2013; hit rate 1% among 370,000; MG213 cells, MMTV-luciferase reporter, dexamethasone, overnight; in the data active = activation above about 7.8%
Rtt109 HAT inh = inhibitors of C. albicans Rtt109/Vps75 HAT, primary screen, biochemical, ThioGlo CoA-SH fluorescence, plate reader; Histone acetyltransferase RTT109 (Candida albicans (strain SC5314 / ATCC MYA-2876)), …; purified Rtt109/Vps75, 4 h; inhibition, % at 34.9 µM; hit rate 0.16% among 330,000;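 active = inhibition of at least 50% in every replicate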
DYRK1A inh = rat Dyrk1A kinase inhibitors, primary screen, biochemical, single point, plate reader; ADP-Glo luminescence, NFATc1 peptide; inhibition, % at 12.5 µM; hit rate 0.43% among 310,000; in the data active = inhibition above about 50%
dFosB act = activators of delta FosB homodimer, primary screen, biochemical, fluorescence polarization, TAMRA-CDK5 oligo, single point. hit rate 0.99% among 340,000. Protein FosB (Mus musculus), P13346. purified delta FosB; percent of positive-control signal above neutral wells. activation, % at 25 µM;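 active = mean activation above about 17%, with every replicate also reaching it, limit read from the data, passing the limit was not always enough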
Target sequence (P13346 whole entry, looked up): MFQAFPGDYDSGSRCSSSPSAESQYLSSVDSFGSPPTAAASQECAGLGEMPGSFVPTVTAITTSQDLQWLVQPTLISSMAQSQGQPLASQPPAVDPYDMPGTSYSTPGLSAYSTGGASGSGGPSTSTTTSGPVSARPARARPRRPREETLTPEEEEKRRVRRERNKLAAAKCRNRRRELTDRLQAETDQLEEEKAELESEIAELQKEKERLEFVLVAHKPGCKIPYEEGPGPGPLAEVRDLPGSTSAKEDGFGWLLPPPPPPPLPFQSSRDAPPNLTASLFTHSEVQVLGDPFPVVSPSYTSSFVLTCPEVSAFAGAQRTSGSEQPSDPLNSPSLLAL
A number is an active result; . = inactive; / = no result shown.

SMILES	esBAF inh	CDK5 p35 inh	SMARCA2 act	Rtt109 HAT inh	DYRK1A inh	dFosB act
CC(=O)c1ccc(OCc2cc(C(=O)N3CCN(c4ccccc4)CC3C)no2)cc1 (stereo unspecified)	110	.	.	.	.	.
C[C@@H]1CN([C@@H](C)CO)C(=O)c2cc(NS(=O)(=O)c3ccc(F)cc3)ccc2O[C@@H](C)CCCCO[C@@H]1CN(C)Cc1ccc(C(=O)O)cc1	.	/	/	/	/	/
Cc1ccc(-n2nnc(-c3nccn3C)n2)cc1	.	.	.	.	.	.
Cc1ccc(S(=O)(=O)NNC(=O)Nc2ccc(Cl)cc2)cc1	.	.	8.8	.	.	.
COc1cccc(NC(=O)c2cc3ccccc3cc2OC)c1	50	.	.	.	/	.
Cc1ccc2nc(SCC(=O)Nc3ccccc3N3CCOCC3)c(C#N)cc2c1	.	.	.	.	.	.
C/C(=N\NC(=O)c1ccc(Cn2cc(Br)cn2)o1)c1ccc(NC(=O)c2ccoc2C)cc1	47	.	.	.	.	.
Cc1ccc(S(=O)(=O)N[C@H]2CC[C@@H](CCn3cc(-c4cccc(F)c4)nn3)O[C@@H]2CO)cc1	.	/	/	/	/	/
CCOC(=O)c1c(-c2ccccc2)nc2cc(C)ccn12	52	.	.	.	.	.
COc1ccc(NC(=O)C2CC(=O)N/C(=N/N=C/c3ccco3)S2)cc1 (stereo unspecified)	/	/	.	/	/	/
O=C(Nc1ccc(Cl)c(Cl)c1)Nc1ccccn1	67	.	.	.	.	.
CCCC#Cc1ccc2c(c1)COc1c3ccccc3nn1-2	.	.	.	.	.	.
CC(=O)Nc1cccc(NC(=O)c2ccc3[nH]c(C)c(C)c3c2)c1	49	.	.	.	.	.
Cc1sc2nc3ccc(N4CCCC4)nn3c(=O)c2c1C	52	.	.	.	.	.
C[C@@H]1CCCCO[C@@H](CN(C)C(=O)Nc2ccccc2)[C@H](C)CN([C@H](C)CO)C(=O)c2cc(NS(=O)(=O)c3ccccc3)ccc2O1	.	/	/	/	/	/
O=C(Nc1ccccc1)N1CCCCN2[C@@H](CO)[C@@H](c3ccc(-c4ccncc4)cc3)[C@@H]2C1	.	/	/	/	/	/
Nn1c(Nc2ccccc2)nc2ccccc21	65	.	.	.	.	.
CCCC(=O)Nc1ccc2c(c1)C(=O)N(C)[C@H]1CC[C@@H](CC(=O)NCc3ccccc3)O[C@H]1CO2	.	/	/	/	/	/
COc1cc(C)ccc1OCCCOc1ccccc1Br	52	.	.	.	.	.
CCOc1ccc(NC(=O)Cn2nnc(C(=O)NCCc3ccc(OC)c(OC)c3)c2N)cc1	.	.	.	.	.	32.3
CC(C)CNC(=O)COC(=O)c1c2c(nc3ccccc13)/C(=C\c1cccs1)CC2	55	.	.	.	.	.
Oc1c(C=Nc2cccnc2)sc2ccccc12	/	.	7.9	.	.	.
CN(C)c1ccc(CNc2nc3ccccc3n2C)cc1	48	/	.	/	/	/
C[C@H](CO)N1C[C@H](C)[C@H](CN(C)C(=O)Nc2ccc3c(c2)OCO3)Oc2c(NS(=O)(=O)c3ccccc3)cccc2C1=O	68	/	/	/	/	/
OCc1ccccc1OCCCOc1cccc2cccnc12	43.5	.	.	.	.	.
SMILES	esBAF inh	CDK5 p35 inh	SMARCA2 act	Rtt109 HAT inh	DYRK1A inh	dFosB act
CN(C(=O)CSc1ncnc2sccc12)C1CCS(=O)(=O)C1 (stereo unspecified)	.	.	.	.	/	.
C[C@H](CO)N1C[C@H](C)[C@H](CN(C)Cc2ccc(C(F)(F)F)cc2)OCCCC[C@H](C)Oc2ccc(NS(=O)(=O)c3cn(C)cn3)cc2C1=O	.	/	/	/	/	/
CCCCNCc1nc2ccccc2c(=O)[nH]1	/	.	.	.	.	.
O=C(NC(=S)Nc1ccc(Oc2ccccc2)cc1)c1ccc(Cl)cc1	.	.	.	54.6	.	.
O=C(N[C@H]1CC[C@H](CC(=O)N2CCCCC2)O[C@H]1CO)c1cccc(F)c1	.	/	/	/	/	/
CCOC(=O)c1cnc2ccc(C)cc2c1Sc1ccc(F)cc1	.	.	.	.	.	.
COc1cc(C2NC(=O)c3ccccc3O2)cc(OC)c1OC (stereo unspecified)	.	.	.	.	.	.
COc1ccc(NC(=O)N(C)C[C@H]2Oc3c(cccc3N(C)C)C(=O)N([C@@H](C)CO)C[C@@H]2C)cc1	.	/	/	/	/	/
CCOC(=O)N1CCN(S(=O)(=O)c2ccc(C(=O)Nc3sc4c(c3C(N)=O)CC(C)(C)NC4(C)C)cc2)CC1	/	.	.	.	.	.
Cc1ccn2c(Cc3ccccc3)c(-c3ccc(F)cc3)nc2c1	45	/	.	/	/	/
O=C(Cn1cnc2sc3c(c2c1=O)CCCC3)NCC(=O)Nc1c(F)cc(F)cc1Br	.	.	.	.	.	69.0
CS(=O)(=O)Nc1ccc2c(c1)[C@H]1C[C@@H](CC(=O)NCc3cccnc3)O[C@@H](CO)[C@H]1O2	.	/	/	/	/	/
COc1ccc(NC(=O)CSc2nc(SC)ns2)cc1	56	.	.	.	.	.
C[C@H](CO)N1C[C@H](C)[C@@H](CN(C)C(=O)Nc2ccc(F)cc2)OCCCC[C@H](C)Oc2ccc(NC(=O)CCC(F)(F)F)cc2C1=O	.	/	/	/	/	/
CC(C)C(O)C1CCN(Cc2nc(-c3cccs3)no2)CC1 (stereo unspecified)	58	.	.	.	.	.
CC(=O)Nc1ccc(C)c([N+](=O)[O-])c1	.	.	.	.	.	.
O=C(NCCCN1CCOCC1)/C(=C/c1ccc(-c2cccc([N+](=O)[O-])c2)o1)NC(=O)c1ccccc1	.	/	.	/	/	/
COCCC1CCCCN1C(=O)c1cc(COc2cccc(C(C)=O)c2)on1 (stereo unspecified)	64.7	.	.	.	.	.
CN(C)c1ccccc1-c1csc(N2CCC(C(N)=O)CC2)n1	70	.	.	.	.	.
C[C@@H]1CN([C@H](C)CO)C(=O)c2cc(NC(=O)Nc3ccc4c(c3)OCO4)ccc2O[C@@H](C)CCCCO[C@@H]1CN(C)S(=O)(=O)c1cn(C)cn1	68	/	/	/	/	/
C[C@H](CO)N1C[C@H](C)[C@H](CN(C)Cc2ccc(C(=O)Nc3ccccc3N)cc2)Oc2ccc(NC(=O)CCN3CCOCC3)cc2C1=O	.	/	/	/	/	/
COc1ccc(C(=O)Nc2nc3ccccc3s2)cc1OC	78	.	.	.	.	.
COc1c(/C=C2\SC(=Nc3ccccc3Cl)NC2=O)cccc1[N+](=O)[O-]	.	.	.	.	53	.
COc1cccc(NC(=O)Nc2ccc(C)c(Cl)c2)c1	55	.	.	.	.	.
Cc1cc(C)c2nc(N(CCCN(C)C)C(=O)c3ccc4c(c3)OCCO4)sc2c1	/	.	.	.	.	31
CNC[C@H]1Oc2ccc(NC(=O)Cn3cnnn3)cc2C(=O)N([C@H](C)CO)C[C@@H]1C	.	/	/	/	/	/
CCCCC(=O)N1CCN(c2nc3ccc(F)cc3s2)CC1	.	.	.	.	.	.
